# Reference: the supplement of paper PMC10849652
# About 8,800 targets were measured; listed, in parts, are those with a hit and a random draw of the rest. About 0.5% of all pairs of compound and target were hits. A number with no mark means an inactive call.
# Key:
# Experiment in all cases: log2 fold change, soluble protein after heating vs DMSO (PISA); higher = thermal stabilisation; K562 lysate, 10 uM; active = over 0.2 and 3.5 SD of the protein, either way, in both replicates (recomputed)
# ibrutinib = compound: C=CC(=O)N1CCC[C@@H](n2nc(-c3ccc(Oc4ccccc4)cc3)c3c(N)ncnc32)C1 [ibrutinib]
# In short: (§1)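 A 30 min treatment with 10 μM compound was applied to crude K562 extract at 1 mg/mL protein in PBS pH 7.4 with 1 mM MgCl2. Heating for 3 min spanned 48°C-58°C, after which aliquots were pooled, adjusted to 0.5% NP-40 at 4°C and spun at 21,000xg for 90 min. TMTpro 16plex LC-MS/MS of the supernatant, with channel sums equalised, gave values recorded as log-two fold change in thermal stability against solvent controls, from duplicates.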
# [1] = compound: CC(=O)c1cnc2ccc(-c3cc(Cl)c(O)c(Cl)c3)nc2c1N[C@H]1CC[C@H](CN(C)C)CC1
# In short: as §1
# ralimetinib = compound: CC(C)(C)Cn1c(N)nc2ccc(-c3[nH]c(C(C)(C)C)nc3-c3ccc(F)cc3)nc21 [ralimetinib]
# In short: as §1
# [2] = compound: CC(C)(O)CC(=O)NCCn1ccc2ncnc(Nc3ccc(Oc4cccc(C(F)(F)F)c4)c(Cl)c3)c21
# In short: as §1
# [3] = compound: CC(C)C1=C2N=C(C=C(N2N=C1)NCC3=CC=CC=C3)NCCCCCCN
# In short: as §1
# [4] = compound: CC1=C(C(CC(=O)N1)C2=CC=C(C=C2)C(F)(F)F)C(=O)NC3=C(C=C4C(=C3)C=NN4)F
# In short: as §1
# [5] = compound: CC1=C(C2=C(C=C1)C(=O)C3=CC=CC=C3N2CCCN)C
# In short: as §1
# [6] = compound: CC1=C(C=C(C=C1)NC(=O)C2=CC(=CC=C2)C(C)(C)C#N)NC3=CC4=C(C=C3)N=CN(C4=O)C
# In short: as §1
# [7] = compound: CC1=C(C=C(C=C1)NC(=O)C2=CC(=CC=C2)N(C)C)NC(=O)C3=CC=C(C=C3)O
# In short: as §1
# [8] = compound: CC1=CC=C(C=C1)SC2=C3C=C(SC3=CN=C2)C(=O)N
# In short: as §1
# vemurafenib = compound: CCCS(=O)(=O)Nc1ccc(F)c(C(=O)c2c[nH]c3ncc(-c4ccc(Cl)cc4)cc23)c1F [vemurafenib]
# In short: as §1
# [9] = compound: CCCS(=O)(=O)Nc1ccc(F)c(C(=O)c2c[nH]c3ncc(Cl)cc23)c1F
# In short: as §1
# barasertib = compound: CCN(CCCOc1ccc2c(Nc3cc(CC(=O)Nc4cccc(F)c4)[nH]n3)ncnc2c1)CCOP(=O)(O)O [barasertib]
# In short: as §1
# [10] = compound: CC[C@@H]1C(=O)N(C)c2cnc(Nc3ccc(C(=O)NC4CCN(C)CC4)cc3OC)nc2N1C1CCCC1
# In short: as §1
# volasertib = compound: CC[C@@H]1C(=O)N(C)c2cnc(Nc3ccc(C(=O)N[C@H]4CC[C@H](N5CCN(CC6CC6)CC5)CC4)cc3OC)nc2N1C(C)C [volasertib]
# In short: as §1
# [11] = compound: CCn1c(C(=O)N(C2CC2)C2CC2)cc2c3c(ncn3C)c(Nc3cc(C)n(C)n3)nc21
# In short: as §1
# [12] = compound: CCn1cc(-c2ccnc3[nH]c(-c4cccc(CN(C)C)c4)cc23)c(-c2ccc(NC(=O)N(C)C)cc2)n1
# In short: as §1
# [13] = compound: CN1CCC(CNc2ccc3ncc(-c4cccc(OC(F)(F)F)c4)n3n2)CC1
# In short: as §1
# saracatinib = compound: CN1CCN(CCOc2cc(OC3CCOCC3)c3c(Nc4c(Cl)ccc5c4OCO5)ncnc3c2)CC1 [saracatinib]
# In short: as §1
# sotrastaurin = compound: CN1CCN(c2nc(C3=C(c4c[nH]c5ccccc45)C(=O)NC3=O)c3ccccc3n2)CC1 [sotrastaurin]
# In short: as §1
# Chain of UniProt Q92540 (Q92540 whole entry, looked up): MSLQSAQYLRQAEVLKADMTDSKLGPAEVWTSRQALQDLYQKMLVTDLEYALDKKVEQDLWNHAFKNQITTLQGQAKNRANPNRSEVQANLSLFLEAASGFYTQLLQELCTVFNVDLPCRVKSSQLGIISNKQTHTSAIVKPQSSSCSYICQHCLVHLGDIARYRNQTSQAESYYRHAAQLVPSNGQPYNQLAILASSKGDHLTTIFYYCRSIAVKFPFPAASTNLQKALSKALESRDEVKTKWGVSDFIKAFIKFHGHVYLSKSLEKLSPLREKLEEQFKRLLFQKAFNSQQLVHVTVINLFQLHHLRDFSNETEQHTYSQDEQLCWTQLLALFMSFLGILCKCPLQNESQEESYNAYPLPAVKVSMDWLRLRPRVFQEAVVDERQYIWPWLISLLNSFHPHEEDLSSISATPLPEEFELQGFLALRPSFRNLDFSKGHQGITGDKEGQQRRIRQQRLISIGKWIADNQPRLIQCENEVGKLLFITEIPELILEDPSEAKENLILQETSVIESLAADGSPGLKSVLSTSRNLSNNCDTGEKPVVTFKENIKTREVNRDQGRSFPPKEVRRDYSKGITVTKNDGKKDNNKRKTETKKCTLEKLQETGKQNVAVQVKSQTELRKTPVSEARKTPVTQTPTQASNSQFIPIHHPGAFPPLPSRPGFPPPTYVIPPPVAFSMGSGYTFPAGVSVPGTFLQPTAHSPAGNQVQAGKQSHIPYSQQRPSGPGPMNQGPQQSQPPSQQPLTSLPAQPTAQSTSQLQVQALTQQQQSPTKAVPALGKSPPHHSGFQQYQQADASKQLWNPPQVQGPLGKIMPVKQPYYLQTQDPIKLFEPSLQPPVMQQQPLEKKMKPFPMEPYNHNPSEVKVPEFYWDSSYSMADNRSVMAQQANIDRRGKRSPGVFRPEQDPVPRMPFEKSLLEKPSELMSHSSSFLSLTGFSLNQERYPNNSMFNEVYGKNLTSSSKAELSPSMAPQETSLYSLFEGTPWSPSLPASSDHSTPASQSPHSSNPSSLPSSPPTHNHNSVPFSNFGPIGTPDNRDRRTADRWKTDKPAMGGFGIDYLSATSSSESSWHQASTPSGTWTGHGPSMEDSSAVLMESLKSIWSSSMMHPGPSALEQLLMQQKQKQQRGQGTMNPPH
# Chain of UniProt Q96H78 (Q96H78 whole entry, looked up): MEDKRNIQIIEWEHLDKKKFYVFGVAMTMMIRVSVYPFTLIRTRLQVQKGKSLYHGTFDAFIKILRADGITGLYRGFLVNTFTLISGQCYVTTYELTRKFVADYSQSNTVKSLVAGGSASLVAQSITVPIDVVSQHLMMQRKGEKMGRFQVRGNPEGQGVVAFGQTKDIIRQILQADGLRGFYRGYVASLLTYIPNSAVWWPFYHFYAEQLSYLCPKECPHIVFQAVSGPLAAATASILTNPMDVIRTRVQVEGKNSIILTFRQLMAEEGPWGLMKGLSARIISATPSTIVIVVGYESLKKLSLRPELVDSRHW
# Chain of UniProt Q9NZ72 (Q9NZ72 whole entry, looked up): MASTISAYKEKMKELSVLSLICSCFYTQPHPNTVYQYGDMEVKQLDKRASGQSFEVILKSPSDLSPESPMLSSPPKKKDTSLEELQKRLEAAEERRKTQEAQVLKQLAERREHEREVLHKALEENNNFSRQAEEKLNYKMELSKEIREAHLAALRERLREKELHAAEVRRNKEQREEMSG
# Chain of UniProt Q9H2V7 (Q9H2V7 whole entry, looked up): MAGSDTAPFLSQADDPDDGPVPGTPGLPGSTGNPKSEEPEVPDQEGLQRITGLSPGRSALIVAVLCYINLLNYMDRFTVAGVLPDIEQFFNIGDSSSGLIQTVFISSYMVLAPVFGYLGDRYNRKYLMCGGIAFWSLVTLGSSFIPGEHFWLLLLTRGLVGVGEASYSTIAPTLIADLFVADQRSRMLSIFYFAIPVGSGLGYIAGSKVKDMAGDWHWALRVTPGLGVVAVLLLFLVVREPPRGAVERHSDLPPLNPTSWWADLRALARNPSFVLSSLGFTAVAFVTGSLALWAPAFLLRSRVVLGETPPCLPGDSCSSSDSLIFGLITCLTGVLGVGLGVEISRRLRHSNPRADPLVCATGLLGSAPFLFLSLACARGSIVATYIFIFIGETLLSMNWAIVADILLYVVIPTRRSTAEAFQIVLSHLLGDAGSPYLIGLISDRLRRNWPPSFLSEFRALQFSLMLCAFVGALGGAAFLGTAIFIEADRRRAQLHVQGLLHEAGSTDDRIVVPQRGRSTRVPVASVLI
# Chain of UniProt Q15527 (Q15527 whole entry, looked up): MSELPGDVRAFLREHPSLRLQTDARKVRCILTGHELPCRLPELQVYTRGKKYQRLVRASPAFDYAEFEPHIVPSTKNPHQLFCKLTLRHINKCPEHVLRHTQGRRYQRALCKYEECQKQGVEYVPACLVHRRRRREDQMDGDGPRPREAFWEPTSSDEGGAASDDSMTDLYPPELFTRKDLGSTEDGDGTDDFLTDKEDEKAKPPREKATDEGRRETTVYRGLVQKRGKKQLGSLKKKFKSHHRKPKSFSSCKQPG
# Chain of UniProt Q9BWW4 (Q9BWW4 whole entry, looked up): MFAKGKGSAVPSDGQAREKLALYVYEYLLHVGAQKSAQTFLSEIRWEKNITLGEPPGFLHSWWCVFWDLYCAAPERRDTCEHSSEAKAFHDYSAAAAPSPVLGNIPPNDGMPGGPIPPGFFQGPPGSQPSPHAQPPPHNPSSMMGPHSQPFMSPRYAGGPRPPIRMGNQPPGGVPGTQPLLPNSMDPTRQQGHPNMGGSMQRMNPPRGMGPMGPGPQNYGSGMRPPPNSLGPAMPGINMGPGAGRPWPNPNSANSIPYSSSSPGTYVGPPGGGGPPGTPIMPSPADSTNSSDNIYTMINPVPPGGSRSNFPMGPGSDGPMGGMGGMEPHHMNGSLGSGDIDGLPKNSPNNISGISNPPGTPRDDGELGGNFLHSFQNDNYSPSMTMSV
# Chain of UniProt Q16563 (Q16563 whole entry, looked up): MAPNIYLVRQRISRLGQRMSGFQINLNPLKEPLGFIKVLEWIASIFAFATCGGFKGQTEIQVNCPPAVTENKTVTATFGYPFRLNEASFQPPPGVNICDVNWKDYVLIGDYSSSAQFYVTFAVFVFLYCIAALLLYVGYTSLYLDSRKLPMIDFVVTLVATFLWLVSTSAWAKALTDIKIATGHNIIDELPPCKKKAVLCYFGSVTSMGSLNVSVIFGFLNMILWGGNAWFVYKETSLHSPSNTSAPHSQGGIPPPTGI
# Chain of UniProt Q6NXT4 (Q6NXT4 whole entry, looked up): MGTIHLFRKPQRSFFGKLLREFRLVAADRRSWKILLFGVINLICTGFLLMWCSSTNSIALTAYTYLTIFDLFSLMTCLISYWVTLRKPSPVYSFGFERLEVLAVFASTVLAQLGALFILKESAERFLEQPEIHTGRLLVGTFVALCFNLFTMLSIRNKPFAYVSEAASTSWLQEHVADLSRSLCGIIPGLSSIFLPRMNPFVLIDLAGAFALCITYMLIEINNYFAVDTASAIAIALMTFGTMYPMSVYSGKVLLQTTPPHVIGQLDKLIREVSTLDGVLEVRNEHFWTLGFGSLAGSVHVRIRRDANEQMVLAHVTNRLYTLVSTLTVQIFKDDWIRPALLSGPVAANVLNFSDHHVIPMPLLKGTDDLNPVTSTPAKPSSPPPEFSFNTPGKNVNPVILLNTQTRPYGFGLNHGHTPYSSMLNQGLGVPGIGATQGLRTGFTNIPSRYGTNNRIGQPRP
# Chain of UniProt P53814 (P53814 whole entry, looked up): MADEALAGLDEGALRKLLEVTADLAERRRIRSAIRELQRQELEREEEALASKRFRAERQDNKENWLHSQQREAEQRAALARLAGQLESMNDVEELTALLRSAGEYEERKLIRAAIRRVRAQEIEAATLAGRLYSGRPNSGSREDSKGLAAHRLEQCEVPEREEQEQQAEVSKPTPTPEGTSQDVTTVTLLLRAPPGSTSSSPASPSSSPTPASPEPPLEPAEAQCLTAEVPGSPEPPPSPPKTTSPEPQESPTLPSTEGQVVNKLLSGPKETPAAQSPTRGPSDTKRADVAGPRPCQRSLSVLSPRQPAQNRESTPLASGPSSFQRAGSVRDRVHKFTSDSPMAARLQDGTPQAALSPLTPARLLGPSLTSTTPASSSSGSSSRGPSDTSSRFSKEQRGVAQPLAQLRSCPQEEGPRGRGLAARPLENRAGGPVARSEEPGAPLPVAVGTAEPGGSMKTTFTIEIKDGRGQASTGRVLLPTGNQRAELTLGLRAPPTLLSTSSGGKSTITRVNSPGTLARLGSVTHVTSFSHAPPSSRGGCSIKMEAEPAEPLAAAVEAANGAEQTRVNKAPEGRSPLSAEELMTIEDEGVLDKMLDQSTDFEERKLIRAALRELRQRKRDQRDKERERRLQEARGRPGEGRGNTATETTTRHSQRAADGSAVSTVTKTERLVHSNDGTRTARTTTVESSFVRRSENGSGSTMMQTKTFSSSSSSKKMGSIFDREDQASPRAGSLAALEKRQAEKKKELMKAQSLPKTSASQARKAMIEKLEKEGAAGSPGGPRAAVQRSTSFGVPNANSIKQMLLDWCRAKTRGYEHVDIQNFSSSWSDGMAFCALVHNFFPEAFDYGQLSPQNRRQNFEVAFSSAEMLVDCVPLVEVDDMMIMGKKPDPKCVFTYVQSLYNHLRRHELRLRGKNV
# Chain of UniProt Q86XK3 (Q86XK3 whole entry, looked up): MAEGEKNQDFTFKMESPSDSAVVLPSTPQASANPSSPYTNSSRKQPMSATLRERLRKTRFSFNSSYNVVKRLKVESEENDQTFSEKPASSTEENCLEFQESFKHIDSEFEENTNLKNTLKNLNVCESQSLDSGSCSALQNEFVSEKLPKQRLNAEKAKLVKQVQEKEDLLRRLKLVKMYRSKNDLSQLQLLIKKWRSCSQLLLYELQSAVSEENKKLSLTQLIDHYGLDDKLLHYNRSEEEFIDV
# Chain of UniProt Q13242 (Q13242 whole entry, looked up): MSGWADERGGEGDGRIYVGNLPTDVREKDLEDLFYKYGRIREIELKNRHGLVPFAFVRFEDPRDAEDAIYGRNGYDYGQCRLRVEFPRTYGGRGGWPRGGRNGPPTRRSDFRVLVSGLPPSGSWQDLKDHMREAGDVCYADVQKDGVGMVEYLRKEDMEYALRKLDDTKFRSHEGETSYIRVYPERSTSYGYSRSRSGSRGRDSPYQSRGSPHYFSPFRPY
Target,log2 fold change (ibrutinib),log2 fold change [1],log2 fold change (ralimetinib),log2 fold change [2],log2 fold change [3],log2 fold change [4],log2 fold change [5],log2 fold change [6],log2 fold change [7],log2 fold change [8],log2 fold change (vemurafenib),log2 fold change [9],log2 fold change (barasertib),log2 fold change [10],log2 fold change (volasertib),log2 fold change [11],log2 fold change [12],log2 fold change [13],log2 fold change (saracatinib),log2 fold change (sotrastaurin)
SYPL1 (UniProt Q16563),0.015,0.004,0.018,-0.058,0,-0.025,-0.018,0.007,0.006,-0.005,-0.006,-0.019,0.076,0.004,0.032,-0.011,-0.418 (active),0.194,0.01,0.023
SMTN isoform 6 (UniProt P53814),-0.03,-0.072,-0.02,-0.004,-0.009,0.074,-0.013,0.054,0.05,0.135,0.021,0.061,0.018,-0.007,-0.078,-0.026,-0.036,-0.006,0.013,-0.051
SMG7 (UniProt Q92540),0.019,0.041,-0.036,-0.13,0.066,-0.02,-0.01,-0.281,0.047,0.03,0.073,0.011,0.098,0.071,-0.044,0.074,-0.038,-0.014,0.045,-0.02
SPNS1 (UniProt Q9H2V7),0.02,-0.001,0.005,-0.009,0.007,-0.009,-0.007,0.047,-0.029,0.012,0,0.036,-0.004,0.154,-0.004,-0.097,-0.014,0.064,-0.006,0.02
SRSF9 (UniProt Q13242),-0.009,-0.009,0.001,-0.031,-0.031,-0.019,-0.089,0.047,-0.028,-0.007,-0.104,0.009,0.049,-0.05,-0.029,0.03,-0.006,-0.029,-0.021,-0.064
SURF2 (UniProt Q15527),0.001,-0.019,-0.147,-0.038,,0.103,0.018,0.026,0.031,-0.02,-0.009,-0.002,-0.007,0.049,0.002,0.127,-0.063,0.02,0.004,-0.007
SLC30A6 isoform 2 (UniProt Q6NXT4),0.052,-0.019,-0.013,-0.016,-0.023,0.047,,-0.022,0.053,0.011,-0.098,0.018,0.146,0.105,0.001,-0.03,-0.127,0.063,,-0.004
SSBP3 (UniProt Q9BWW4),0.435 (active),-0.024,0,-0.038,-0.02,-0.021,-0.018,-0.018,0,0.054,-0.02,-0.033,-0.049,-0.001,0.008,0.038,-0.03,-0.083,0.068,-0.005
SLC25A44 (UniProt Q96H78),-0.006,0.002,0.065,-0.322,-0.031,,-0.017,0.038,-0.118,0.002,0.014,0.015,0.007,0.002,0.06,0.307,0.021,0.17,-0.041,0.062
SPATA5L1 (UniProt Q9BVQ7),-0.007,0.02,0.037,-0.054,0.018,-0.004,-0.052,-0.007,0.026,-0.008,0.03,0.015,0.052,-0.058,-0.135,0.014,-0.023,0.012,0.024,0.015
SLC25A17 (UniProt O43808),-0.007,-0.043,0.047,-0.019,0.037,0.001,0.029,0.03,-0.01,0.044,-0.035,-0.031,0.02,0.066,0.04,-0.043,-0.119,0.103,0.041,0.015
SFR1 isoform 2 (UniProt Q86XK3),0.023,-0.006,0.003,-0.012,-0.005,-0.006,0.041,0.026,0.06,0.016,-0.031,-0.037,0.024,0.028,0.022,0.013,-0.087,-0.119,-0.04,0.085
STMN3 (UniProt Q9NZ72),0.006,-0.028,0.093,0.025,-0.089,-0.003,-0.059,0.012,-0.011,0.009,-0.123,-0.006,0.098,0.096,0.002,-0.066,,,0.053,0.009
